Data reported in PubChem BioAssay AID1345085 (National Center for Advancing Translational Sciences (NCATS), 2018).
Results filed as inconclusive are left out. Values without a mark were called inactive. Activity calls are given as the source filed them. The call rests on the fitted dose curve; in most records, active means well fitted cell-killing curve with a large enough effect; inconclusive means small, poorly fitted or top-dose-only effect, or effect the other way; inactive means no such curve, though single readings can be large or run the other way.

Tested on: CAOV3
Experiment: Confirmatory qHTS for gynecologic anti-cancer compounds from libraries of approved drugs and bioactive compounds; further: nearly all actives have a fitted effect of over 55% in size
Conditions: gynecologic cancer cell panel viability, ATPlite luminescence, 48 h; series mostly up to 57.6 µM
Procedure, shortened: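 Cells (1,000/well) were plated, left 16 h at 37 C/5% CO2, then given compound at 11 concentrations (1:3) from 57.5 uM to 0.977 nM for 48 h. ATPlite luminescence after 15 min at room temperature gave IC50 values.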
On the % scale 0 is the no-effect control and ±100 the full control effect; potency means the concentration at half of the fitted maximal effect.

Structure (SMILES) | Potency | activity change, negative = viability loss
O=C(NOCC1CC1)c1ccc(F)c(F)c1Nc1ccc(I)cc1Cl | inactive | 
CCN1CCN(Cc2ccc(Nc3ncc(F)c(-c4cc(F)c5nc(C)n(C(C)C)c5c4)n3)nc2)CC1 | inactive | 
CC(C)CC(=O)Nc1n[nH]c2c1CN(C(=O)C1CCN(C)CC1)C2(C)C | 1.22 µM (active) | 
S=c1nc[nH]c2nc[nH]c12 | 0.769 µM (active) | 
CC(C)c1nn(-c2c(Cl)cccc2Cl)c2nc(Cc3ccc(OCCO)cc3)[nH]c(=O)c12 | inactive | 
CNc1nccc(-c2cccnc2Oc2cc(C(=O)Nc3cccc(C(F)(F)F)c3)ccc2C)n1 | 24.3 µM (active) | 
COc1cc(N2CCC(N3CCN(C)CC3)CC2)ccc1Nc1ncnc(Nc2ccccc2S(=O)(=O)C(C)C)n1 | 15.3 µM (active) | 
O=C(c1ccc(/C=C/c2n[nH]c3ccccc23)cc1)N1CCNCC1 | 19.3 µM (active) | 
CN[C@@H](C)C(=O)N[C@H]1CN(C(=O)CC(C)C)CC[C@H]2CC[C@@H](C(=O)NC(c3ccccc3)c3ccccc3)N2C1=O | inactive | 
COc1cc2c(cc1-c1c(C)noc1C)ncc1[nH]c(=O)n(C(C)c3ccccn3)c12 (centres undefined) | 1.09 µM (active) | 
CCN[C@H]1C[C@H](C)S(=O)(=O)c2sc(S(N)(=O)=O)cc21 | inactive | 
Oc1cn2c(n1)Nc1ccc(Cl)c(Cl)c1C2 | inactive | 
Cc1nc(Nc2ncc(C(=O)Nc3c(C)cccc3Cl)s2)cc(N2CCN(CCO)CC2)n1 | 24.3 µM (active) | 
Cc1cnc(Nc2cccc(CN3CCOCC3)c2)nc1Nc1cccc(S(=O)(=O)NC(C)(C)C)c1 | 10.9 µM (active) | 
COc1ccc2c(c1)c(CC(=O)O)c(C)n2C(=O)c1ccc(Cl)cc1 | inactive | 
Cc1[nH]c2ccccc2c1CCNCc1ccc(/C=C/C(=O)NO)cc1 | 0.685 µM (active) | 
NC1(c2ccc(-c3nc4ccn5c(=O)[nH]nc5c4cc3-c3ccccc3)cc2)CCC1 | inactive | 

Structure (SMILES) | Potency | activity change, negative = viability loss
NC(=O)c1cnc(-c2ccc(C3(N)CCC3)cc2)c(-c2ccccc2)c1 | 30.6 µM (active) | 
O=C(CCCCCCC(=O)Nc1ccccc1)NO | 12.2 µM (active) | 
COCCOc1ccc2c(c1)ncn2-c1ccc2cccc(N3CCC(N)CC3)c2n1 | inactive | 
Cc1ccc(C(=O)Nc2ccc(CN3CCN(C)CC3)c(C(F)(F)F)c2)cc1C#Cc1cnc2[nH]ncc2c1 | 30.6 µM (active) | 
C=CC(=O)Nc1cccc(Oc2nc(Nc3ccc(N4CCN(C)CC4)cc3)ncc2Cl)c1 | 19.3 µM (active) | 
Cc1cnc(CNC(=O)c2c(=O)c3ccc(N4CCCN(C)CC4)nc3n3c2sc2ccccc23)cn1 |  | 22.5% [at 10.7 µM]
O=C(Nc1cn[nH]c1-c1nc2ccc(CN3CCOCC3)cc2[nH]1)NC1CC1 | 0.122 µM (active) | 
O=c1[nH]c(=O)n([C@H]2C[C@H](O)[C@@H](CO)O2)cc1Br | inactive | 
CCCc1nn(C)c2c(=O)[nH]c(-c3cc(S(=O)(=O)N4CCN(C)CC4)ccc3OCC)nc12 | inactive | 
COc1cc2nccc(Oc3ccc(NC(=O)C4(C(=O)Nc5ccc(F)cc5)CC4)cc3)c2cc1OC | 21.7 µM (active) | 
COc1ccc(-c2ccc3c(N4CCOCC4C)nc(N4CCOCC4C)nc3n2)cc1CO (centres undefined) | inactive | 
Cc1ccccc1C(OCCN(C)C)c1ccccc1 (centres undefined) | inactive | 
CN1CCN(CCOc2cc(OC3CCOCC3)c3c(Nc4c(Cl)ccc5c4OCO5)ncnc3c2)CC1 | inactive | 
CN(C)C(CCOc1cccc2ccccc12)c1ccccc1 (centres undefined) | 30.6 µM (active) | 
CCC1C(=O)N(C)c2cnc(Nc3ccc(C(=O)NC4CCN(C)CC4)cc3OC)nc2N1C1CCCC1 (centres undefined) | 4.85 µM (active) | 
c1nc2nc(Nc3ccc(N4CCOCC4)cc3)nc(NC3CCCCC3)c2[nH]1 | 4.73 µM (active) | 
Nc1ccc(-c2ccc3ncc4ccc(=O)n(-c5cccc(C(F)(F)F)c5)c4c3c2)cn1 | 3.43 µM (active) | 
